Experimental data taken from PubChem BioAssay (NCATS).
Results filed as inconclusive are left out. The source made the active and inactive calls. Calls follow the shape of the dose curve; as a rule, active = well fitted cell-killing curve with a large enough effect; inconclusive = small, poorly fitted or top-dose-only effect, or effect the other way; inactive = no such curve, though single readings can be large or run the other way.

Assay: Quantitative High-Throughput drug screen in 47 multiple myeloma cell lines against the NCATS MIPE library collection: KMS21BM_JCRB cell viability assay (AID 1918974)
Settings: ATP luminescence, 48 h; viability: at 45.8 µM unless noted
Excerpt: PI: Beverly A. Mock Ph.D.
Laboratory of Cancer Biology and Genetics,
Center for Cancer Research, National Cancer Institute,
National Institute of Health, Bethesda, Maryland
Drug resistance and disease progression are common in multiple myeloma (MM) patients, underscoring the need for new therapeutic combinations. […] We hypothesized that effective combinations would reduce MYC expression and enhance p16 activity. […] These preclinical data identify potentially useful drug combinations for evaluation in drug-resistant MM and reveal potential mechanisms of combined drug sensitivity.
Described herein is the primary MIPE qHTS used to cherrypick compounds. Validated compounds were then further tested for potential synergistic activiy.
[1] Peat TJ, Gaikwad SM, Dubois W, Gyabaah-Kessie N, Zhang S, Gorjifard S, Phyo Z, Andres M, Hughitt VK, Simpson RM, Miller MA, Girvin AT, Taylor A, Williams D, D'Antonio N, Zhang Y, Rajagopalan A, Flietner E, Wilson K, Zhang X, Shinn P, Klumpp-Thomas C, McKnight C, Itkin Z, Chen L, Kazandijian D, Zhang J, Michalowski AM, Simmons JK, Keats J, Thomas CJ, Mock BA. Drug combinations identified by high-throughput screening promote cell cycle transition and upregulate Smad pathways in myeloma. Cancer Lett. 2023 Aug 1;568:216284. doi: 10.1016/j.canlet.2023.216284. Epub 2023 Jun 24. PMID: 37356470; PMCID: PMC10408729.
SEQUENCE No. (e.g., 1, 2, 3, etc.); […] (e.g., Cells, Incubation, Reagent, etc.); VALUE and DESCRIPTION.
1; Cells; 5 uL; white, solid bottom 1536-well Greiner assay plate.
2; Compounds; 23 nL; Kalypsis pin tool (Wako USA) equipped with a 1536-well pin head to transfer to the assay plates.
3; Incubation; 48 hours; 37C incubation.
4; Reagent;5uL; CellTiter Glo (Promega).
5; Detector; 425V; Luminescence; Viewlux PerkinElmer.
NOTES (numbers refer to Sequence numbers above)
1. The cell-based screening methods employed in this study were like those previously published. Briefly, the corresponding myeloma cell lines were screened in 1,536-well plates with 500 cells, 5-uL per well for inhibition of cell viability (assessed by measuring ATP levels with CellTiterGlo).
2. NCATS MIPE 4.0 library of approved and investigational drugs were added using the Kalypsis pin tool. Wells treated with DMSO only for 100% viability and media only wells for 0% viability were used as controls.
3. The assay plates were covered and incubated for 48 hours in a 37C, 5% CO2 incubator with controlled humidity.
4. After 48 hours, CellTilter-GloTM luminescent substrate mix (Promega) reagent was added to the assay plate and plates we incubated for 5 min at room temperature.
5. Signal was measured as median relative luminescence units on a ViewLux (PerkinElmer) multiplate reader.
[1] Heske CM, Davis MI, Baumgart JT, Wilson K, Gormally MV, Chen L, Zhang X, Ceribelli M, Duveau DY, Guha R, Ferrer M, Arnaldez FI, Ji J, Tran HL, Zhang Y, Mendoza A, Helman LJ, Thomas CJ. Matrix Screen Identifies Synergistic Combination of PARP Inhibitors and Nicotinamide Phosphoribosyltransferase (NAMPT) Inhibitors in Ewing Sarcoma. Clin Cancer Res. 2017 Dec 1;23(23):7301-7311. doi: 10.1158/1078-0432.CCR-17-1121. Epub 2017 Sep 12. PMID: 28899971; PMCID: PMC6636827.
Potency is read from the fitted curve at half-maximal effect.

Compound	Potency	viability
Cc1cc(=O)c2c(O)c3c(O)cc(=O)c4c3c3c(cc(O)c1c23)C(C)(C)C=4O	4.18 µM (active)	–
Clc1ccc(C(Cn2ccnc2)OCc2ccc(Sc3ccccc3)cc2)c(Cl)c1 (configuration not stated)	26.4 µM (active)	–
Cn1c(NCCN(CCO)CCCc2ccc([N+](=O)[O-])cc2)cc(=O)n(C)c1=O	10.5 µM (active)	–
Nc1ccc(S(N)(=O)=O)cc1	inactive	–
Clc1ccc(C(Cn2ccnc2)OCc2c(Cl)cccc2Cl)c(Cl)c1 (configuration not stated)	20.9 µM (active)	–
CC(C)Oc1ccc2c(=O)c(-c3ccccc3)coc2c1	–	387% (active)
O=C(O)c1cccc(-c2noc(-c3ccccc3F)n2)c1	–	121% (active)
O=C(OC1C[C@H]2CC[C@@H](C1)[N+]21CCCC1)C(O)(c1ccccc1)c1ccccc1 (some centres not stated)	inactive	–
COc1cc2c(cc1OC)C1CC(=O)C(CC(C)C)CN1CC2 (configuration not stated)	20.9 µM (active)	–
Cc1nc(Nc2ncc(C(=O)Nc3c(C)cccc3Cl)s2)cc(N2CCN(CCO)CC2)n1	0.209 µM (active)	–
CCN(CCO)CCCC(C)Nc1ccnc2cc(Cl)ccc12 (configuration not stated)	inactive	–
c1cnc2cc3c(cc2n1)C1CNCC3C1	inactive	–
Nc1nc(Cl)nc2c1ncn2[C@H]1C[C@H](O)[C@@H](CO)O1	0.0935 µM (active)	–
Nc1nc(OCc2ccccc2)c2[nH]cnc2n1	4.69 µM (active)	–
CCOC(=O)C1=C(O)C(=O)N(Cc2ccccc2)C1	inactive	–
CN(C)c1ccc2nc3ccc(=[N+](C)C)cc-3sc2c1	1.48 µM (active)	–
O=c1cc(N2CCOCC2)oc2c(-c3ccccc3)cccc12	inactive	–
CCC1=C(C)CN(C(=O)NCCc2ccc(S(=O)(=O)NC(=O)NC3CCC(C)CC3)cc2)C1=O (configuration not stated)	inactive	–
CC(C)(S)[C@@H](N)C(=O)O	inactive	–
COc1cc(OC)c(C(=O)CCCN2CCCC2)c(OC)c1	18.7 µM (active)	–
C[Se]CCC(N)C(=O)O (configuration not stated)	–	325% [at 92.2 µM] (active)
O=C(c1ccccc1)c1ccc2n1CCC2C(=O)O (configuration not stated)	inactive	–
